Measurements published in the supplement of paper PMC3545927.
The other results are listed elsewhere or left out. No count for the full screen is at hand.

B1: HC1360 (peptide)
chain: CADLSDGSWSAGNASASA
B2: FS-3261 (peptide)
chain: CARRIRFVGRAGNASASA
B3: FS-1161 (peptide)
chain: CARRQVWKRRAGNASASA
B4: FS-713 (peptide)
chain: CARRLRDKRRAGNASASA
B5: HC1645 (peptide)
chain: CAGWFTAGYSAGNASASA
B6: HC2229 (peptide)
chain: CAEVVTSTYVAGNASASA
B7: HC134 (peptide)
chain: CAEVVCSTWVAGNASASA
B8: FS-665 (peptide)
chain: CAILHRQKRGAGNASASA
B9: FS-899 (peptide)
chain: CAYDCRCKRGAGNASASA
B10: FS-309 (peptide)
chain: CAVHHRPKRGAGNASASA
B11: HC2406 (peptide)
chain: CAEVPCHRPMAGNASASA
B12: HC486 (peptide)
chain: CARCDLEDRDAGNASASA

Target: furin, P09958
Assay: furin cleavage Z-score vs untreated control; higher = more cleavage, active = 3.5 or more, inactive = 1 or less, 8 variable residues between constant flanks
Procedure, shortened: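 The cleavage Z-score is the log read count relative to furin-free reactions, lowess-adjusted and scaled by median absolute deviation. Counts came from sequencing DNA released from bead-bound 8-mer peptide–cDNA fusions after digestion with purified furin for 7.5, 15 or 30 min.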
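Further: purified furin at 1:10 enzyme:substrate in 50 mM HEPES pH 7.5.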

furin, P09958, sequence (P09958 whole entry): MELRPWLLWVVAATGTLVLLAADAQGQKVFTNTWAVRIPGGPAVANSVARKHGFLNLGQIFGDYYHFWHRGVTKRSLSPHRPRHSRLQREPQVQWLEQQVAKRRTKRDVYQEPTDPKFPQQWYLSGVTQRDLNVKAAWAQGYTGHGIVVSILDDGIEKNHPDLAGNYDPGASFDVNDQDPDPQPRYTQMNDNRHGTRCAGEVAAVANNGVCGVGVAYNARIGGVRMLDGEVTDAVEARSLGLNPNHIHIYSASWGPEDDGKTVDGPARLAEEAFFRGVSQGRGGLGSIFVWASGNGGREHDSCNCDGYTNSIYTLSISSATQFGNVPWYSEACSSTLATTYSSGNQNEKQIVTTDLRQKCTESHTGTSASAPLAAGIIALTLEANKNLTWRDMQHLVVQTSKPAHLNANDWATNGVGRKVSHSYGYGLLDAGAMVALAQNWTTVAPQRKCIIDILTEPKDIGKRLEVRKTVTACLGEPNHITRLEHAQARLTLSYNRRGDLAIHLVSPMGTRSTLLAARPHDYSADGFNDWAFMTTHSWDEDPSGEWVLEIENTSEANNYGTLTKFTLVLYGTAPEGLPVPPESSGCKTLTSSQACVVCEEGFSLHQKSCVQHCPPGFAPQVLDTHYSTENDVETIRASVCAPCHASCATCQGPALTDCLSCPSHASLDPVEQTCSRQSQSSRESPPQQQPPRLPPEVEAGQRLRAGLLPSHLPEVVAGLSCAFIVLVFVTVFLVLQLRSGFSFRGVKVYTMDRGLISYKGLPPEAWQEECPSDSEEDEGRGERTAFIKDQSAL

Row | Sequence | furin cleavage Z-score (7.5 min) | furin cleavage Z-score (15 min) | furin cleavage Z-score (30 min)
1 | B1 | -0.871 (inactive) | -1.27 (inactive) | -0.416 (inactive)
2 | B2 | 0.201 (inactive) | 1.15 | 3.25
3 | B3 | 0.586 (inactive) | 4.58 (active) | 4.41 (active)
4 | B4 | 0.73 (inactive) | 2.01 | 1.44
5 | B5 | 0.812 (inactive) | -0.589 (inactive) | 0.435 (inactive)
6 | B6 | 0.886 (inactive) | 0.18 (inactive) | 0.589 (inactive)
7 | B7 | -0.675 (inactive) | -0.0617 (inactive) | -0.318 (inactive)
8 | B8 | 12.5 (active) | 12.9 (active) | 9.04 (active)
9 | B9 | 0.698 (inactive) | 0.0271 (inactive) | 1.85
10 | B10 | 12 (active) | 10.8 (active) | 9.72 (active)
11 | B11 | -0.721 (inactive) | 1.03 | -0.487 (inactive)
12 | B12 | 1.03 | -0.684 (inactive) | -1.47 (inactive)
